Source: PubChem BioAssay AID493056 (National Center for Advancing Translational Sciences (NCATS), 2011)
The campaign covered roughly 360,000 compounds. About 2,400 (0.67%) were called active. No stated cut-off is given here; in the data, active means enhancement above about 30%; inactive means the rest. For the sample, actives were picked, then their nearest neighbours and some compounds at random.
Further: 0% is about no effect.

These compounds were tested against Thyrotropin-releasing hormone receptor (Homo sapiens) (UniProt P34981) (assay: qHTS for Small Molecule Agonists and Allosteric Enhancers of Human TRH Receptor: Primary Screen for Enhancers). Conditions: TRHR cells, fluo-8 calcium fluorescence, EC20 TRH enhancement; at 2 µM; active compounds read high.
Chain of Thyrotropin-releasing hormone receptor (Homo sapiens) (P34981 whole entry, looked up): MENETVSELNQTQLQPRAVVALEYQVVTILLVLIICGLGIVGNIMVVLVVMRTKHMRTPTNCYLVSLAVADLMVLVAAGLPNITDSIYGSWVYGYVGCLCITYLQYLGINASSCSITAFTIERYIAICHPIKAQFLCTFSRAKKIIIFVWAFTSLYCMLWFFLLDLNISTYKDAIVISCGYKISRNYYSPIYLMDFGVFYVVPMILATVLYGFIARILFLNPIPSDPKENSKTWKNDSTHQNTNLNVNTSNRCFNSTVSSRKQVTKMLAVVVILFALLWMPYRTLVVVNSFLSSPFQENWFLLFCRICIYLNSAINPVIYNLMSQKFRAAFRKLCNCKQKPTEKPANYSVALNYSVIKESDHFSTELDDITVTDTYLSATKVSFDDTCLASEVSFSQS
Method in brief: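 Enhancer read-out: after compound pinning and an initial kinetic agonist-mode read, an EC20 of TRH (10 nM final) was injected and fluo-8 calcium signal (Ex 480/Em 530) followed at 1 s/cycle for 100 cycles in TRHR-expressing cells.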
`CCOc1ccc(-c2cc(C)n3nc(C(=O)Nc4ccc(C)c(C)c4)cc3n2)cc1` was tested, and the enhancement was 4.67% (inactive). For `O=C1NC(c2ccccc2)Oc2ccccc21` (stereo not given), the enhancement was 36.1% (active). In the case of `N#Cc1c(N)nc2c3c(sc(=N)c2c1N)NC(=O)CC3c1ccccc1Cl` (stereo not given), the enhancement is reported as 2.83% (inactive). For `Cc1nn(C)cc1N1C(=O)c2cccc3c(N)ccc(c23)C1=O`, the enhancement was 30% (active). In the case of `Cc1ccc(S(=O)(=O)N2CCN(C(=O)c3cccs3)CC2)cc1`, the enhancement is reported as 0.403% (inactive). In the case of `O=C1C(F)N([S+](=O)([O-])c2ccc3c(c2)OCCO3)CCN1[S+](=O)([O-])c1c(F)cccc1F` (stereo not given), the enhancement is reported as 3.19% (inactive). In the case of `COc1ccc(C(=O)COC(=O)CNC(=O)c2cccs2)cc1Br`, the enhancement is reported as 2.56% (inactive). With `Cc1cccc(C(=O)NCc2nnc(SC(C)C(=O)Nc3nnc(C)s3)n2C)c1` (stereo not given) the enhancement was 37.6% (active). `O=C(CSc1ncc(CO)n1Cc1ccc(F)cc1)NCc1ccco1` was tested, and the enhancement was -2.31% (inactive). `CCC(Sc1nc2n[nH]c(C)c2c(=N)n1-c1ccccc1Cl)C(=O)N(CC)CC` (stereo not given) was tested, and the enhancement was -2.62% (inactive). With `C=CCC1=C/C(=C\c2c(N)n3nc(CC(=O)N4CCOCC4)sc3nc2=O)C=C(OC)C1=O` the enhancement was 52.7% (active). `O=C(NCCS(=O)(=O)N1CCN(c2ccc(F)cc2)CC1)c1ccccc1Br` was tested, and the enhancement was 1.15% (inactive). For `O=S(=O)(c1cccs1)N1CCN(CCOc2ccccc2)CC1`, the enhancement was 5.02% (inactive). `O=C(Cc1ccccc1)Nc1sc2c(c1C(=O)Nc1ccc(Br)cc1)CCC2` was tested, and the enhancement was 1% (inactive). `CCOC(=O)C1CCN(C(=O)C2(NC(=O)Nc3cccc(F)c3)CCCCC2)CC1` was tested, and the enhancement was 34.3% (active). `Cc1ccc2nc(CN3CCN(S(=O)(=O)c4ccc(C)c(C)c4)CC3)oc2c1` was tested, and the enhancement was 0.582% (inactive). `O=C(CNC(=O)Cc1ccccc1)NCC(=O)OCC(=O)c1ccccc1Cl` was tested, and the enhancement was -4.65% (inactive). `Cc1ccc(Cl)cc1N1CCN(C(=O)c2cnc3c(-c4ccc(F)cc4)c(C)nn3c2C)CC1` was tested, and the enhancement was -2.73% (inactive). For `NC(=O)CSc1nc2c(oc3ccccc32)c(=O)n1Cc1ccccc1`, the enhancement was -1.53% (inactive). `COc1ccc(NC(=O)c2sc3nc(-c4cc5cccc(OC)c5oc4=O)[nH]c(=O)c3c2C)cc1` was tested, and the enhancement was 8.15% (inactive). In the case of `Cc1cc(OC(C)C(=O)Nc2sc3c(c2C(N)=O)CCCC3)ccc1Cl` (stereo not given), the enhancement is reported as 34.9% (active). For `CN(C)c1ccc(NC(=O)CSc2nc(-c3ccco3)cc(C(F)(F)F)n2)cc1`, the enhancement was 10.8% (inactive). With `Cn1c(SCC(=O)N2CCCc3ccccc32)ncc(C(=O)Nc2ccc(F)cc2)c1=O` the enhancement was 7.76% (inactive). With `COc1ccc(-c2nc3sc(CCNS(=O)(=O)c4ccc(F)c(C)c4)c(C)n3n2)cc1` the enhancement was -2.89% (inactive). `COc1ccc(-c2cc(-c3ccccc3)nc3c2COc2ccc(Cl)cc2-3)cc1` was tested, and the enhancement was 2.02% (inactive). In the case of `CC1CCN(CC(=O)c2c[nH]c3ccccc23)CC1`, the enhancement is reported as 38% (active). For `O=c1c2ccccc2n(Cc2cccc(Cl)c2)c(=O)n1Cc1ccccc1`, the enhancement was 1.58% (inactive). With `CN(C)c1ccc(C(=O)NCC(=O)OC(C(=O)Nc2cc(C(F)(F)F)ccc2Cl)c2ccccc2)cc1` (stereo not given) the enhancement was -3.56% (inactive). `CN(C)c1ccc(Nc2c3c4c(cccc4n(C)c2=O)C(=O)c2ccccc2-3)cc1` was tested, and the enhancement was 30.8% (active). In the case of `Cc1ccc(S(=O)(=O)N2CCC(N3CCCCCC3)CC2)cc1`, the enhancement is reported as 26.1% (inactive). With `COC(=O)c1cc(NC(=O)CN2CCN(C(C)=O)CC2)cc(C(=O)OC)c1` the enhancement was 6.58% (inactive). For `O=c1cc(CSc2ncn[nH]2)[nH]c2ccc(F)cc12`, the enhancement was 0.991% (inactive). In the case of `COc1cc(C(=O)NCC(=O)NCCSc2ccc(Br)cc2)cc(OC)c1OC`, the enhancement is reported as 1.93% (inactive). For `CC(C)(C)OC(=O)N1CCC(c2c(C(=O)NCc3ccccn3)cnn2-c2ccc(F)cc2)CC1`, the enhancement was 0.916% (inactive). In the case of `CC(=O)N1CCN(CC(=O)Nc2ccc(C)c(F)c2)CC1`, the enhancement is reported as 47.8% (active). `CCCC(=O)Nc1ccc(NC(=O)c2sc3ccccc3c2Cl)cc1` was tested, and the enhancement was -1.06% (inactive). `O=C(Nc1ncccn1)c1cccs1` was tested, and the enhancement was 35.8% (active). With `CN(C)c1ccnc(Oc2ccc(F)cc2)c1C#N` the enhancement was 4.36% (inactive). In the case of `Cn1c(=O)n(Cc2c(F)cccc2Cl)c(=O)c2c1nc1n2CCN1c1ccc(F)cc1`, the enhancement is reported as 0.582% (inactive). `CC(=O)Nc1ccc(S(=O)(=O)N2CCN(S(=O)(=O)c3cccs3)CC2)cc1` was tested, and the enhancement was -0.8% (inactive). For `CN(CC(=O)Nc1ccccc1F)S(=O)(=O)c1ccc2c(c1)c(=O)n(C)c(=O)n2C`, the enhancement was -1.52% (inactive). With `CCCOc1ccc(Cc2c(O)nc(N)[nH]c2=O)cc1C` the enhancement was 5.99% (inactive). For `CCn1c(SCC(=O)N(C)C2CCS(=O)(=O)C2)nnc1-c1cccs1` (stereo not given), the enhancement was 2.93% (inactive). In the case of `CCC(=O)N1CCc2cc(S(=O)(=O)NC(C(=O)NCCc3ccc(C)cc3)C(C)C)ccc21` (stereo not given), the enhancement is reported as 18.2% (inactive). With `Cc1cc(-c2ccccc2)n2nc(C)c(-c3ccccc3)c2n1` the enhancement was -0.179% (inactive). `COc1cc(OC)cc(C(=O)NCCc2csc3nc(-c4ccccc4F)nn23)c1` was tested, and the enhancement was -2.81% (inactive). With `COc1cccc(CNC(=O)Cn2ncn3c(cc4ccccc43)c2=O)c1` the enhancement was 4.48% (inactive). In the case of `O=C(NCCc1ccccc1)C1CC1`, the enhancement is reported as -3.66% (inactive). In the case of `C[n+]1ccc(C(=O)NCc2ccccc2)cc1`, the enhancement is reported as -9.31% (inactive). In the case of `O=S(=O)(c1ccc2c(c1)OCCO2)N1CCN(S(=O)(=O)c2cc(F)ccc2F)CC1`, the enhancement is reported as 6.77% (inactive). For `Cc1cc(C)cc(Nc2ncnc3onc(-c4ccc(F)cc4)c23)c1`, the enhancement was 5.09% (inactive). For `CCOCCCNC(=O)c1c(NC(=O)Cc2coc3ccc(C)cc23)sc2c1CCC2`, the enhancement was -1.11% (inactive). In the case of `O=C(CN1CCN(c2ncccn2)CC1)Nc1ccccc1C(F)(F)F`, the enhancement is reported as 0.988% (inactive). In the case of `Cc1ccc(Cl)cc1N1CCN(C(=O)C2CCC(CNS(=O)(=O)c3cccs3)CC2)CC1` (stereo not given), the enhancement is reported as 4.4% (inactive). For `CCCCN(C(=O)c1ccc2ccccc2c1)c1c(N)n(CCCC)c(=O)[nH]c1=O`, the enhancement was -1.43% (inactive).
